HepG2 tox: counter-screen for TGF-b inhibitors: cytotoxicity in HepG2 cells | AID 588856 | 0.76% of 410,000 active | HepG2 CAGA-GFP viability, ATP luminescence, 18 h | Potency, µM (series often up to 46.1 µM), inactives show at the top dose activity change, negative = cytotoxicity, usual class: cytotoxic
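CellTiter-Glo luminescence gave cytotoxicity after 18 hours at 37 degrees C. The cells were HepG2 CAGA-GFP in 1% FBS DMEM, stimulated with 500 pg/mL TGF-beta after compound addition. %Activity was normalised to no-cell wells (complete cell-killing) and DMSO (no toxicity), and curves were fitted and classified.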
HT1080NT lethal: kills 2HG-producing HT-1080-NT fibrosarcoma cells; 1.6% of 360,000 active; HT-1080-NT fibrosarcoma viability, CellTiter-Glo ATP luminescence, 48 h; Potency, µM (top dose mostly 46.1 µM), inactives show at the highest dose activity, negative = less viability, actives largely listed as cytotoxic;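 further: NT is the 2HG producing partner of a matched IDH1 knockdown line; 0% = DMSO-treated cells and -100% = media-only wells without cells; nearly all actives have a fitted effect of over 55% in size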
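Compounds were tested in concentration-response format on HT-1080-NT cells for 48 hours at 37 degrees C. Cell viability came from CellTiter-Glo luminescence; curves were classified by r2, response magnitude and activity.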
HT1080 IDH1KD tx: toxicity to HT-1080 IDH1 knockdown cells (counter line); HT-1080 IDH1 knockdown viability, ATP luminescence, 48 h; Potency, µM (top dose mostly 46.1 µM), for inactives: at the top dose activity, negative = toxicity, hits mostly cytotoxic; 2% of 360,000 active;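 further: 0% = DMSO wells and -100% = cell-free medium wells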
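HT-1080-IDH1KD cells (IDH1 knocked down), 750/well in RPMI with 5% FBS, treated with compound 48 h at 37 degrees C. Viability by CellTiter-Glo luminescence, normalised to DMSO and no-cell wells; concentration-response curves classed.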
TDP1 cell CPT: DT40-hTDP1 cell growth loss with CPT; chicken DT40 Tdp1-/-;hTDP1 cells + 20 nM CPT, ATP luminescence, 48 h; Potency, µM (series often up to 46.2 µM), without a hit: at the top dose activity change, negative = growth inhibition, usual class: inhibitors; 12% of 420,000 active; AID 686979; further: on the % scale 0 is the no-effect control and ±100 the full control effect; nearly all actives have a fitted effect of over 55% in size
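Cell growth measured by CellTiter-Glo luminescence after a minimum 48 h, 37 C compound exposure with 20 nM CPT in Tdp1-knockout DT40 cells stably expressing hTDP1, seeded 400/well; qHTS titration format.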
TDP1 cell noCPT: qHTS for Inhibitors of human tyrosyl-DNA phosphodiesterase 1 (TDP1): qHTS in cells in absence of CPT; AID 686978, 2013; 15% of 420,000 active; DT40 Tdp1-/- hTDP1 cells, no CPT, ATP luminescence, 48 h; Potency, µM (top dose mostly 46.2 µM), inactives show at the highest dose activity change, negative = growth inhibition, actives largely listed as inhibitors; further: on the % scale 0 is the no-effect control and ±100 the full control effect; nearly all actives have a fitted effect of over 55% in size
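Chicken DT40 Tdp1-/- cells stably complemented with human TDP1 were seeded at 400 cells/well with DMSO in place of 20 nM camptothecin. After compound pinning, cells grew at least 48 hr at 37 °C; viability read by CellTiter-Glo luminescence.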
TGFb SMAD3 inh: blocks TGF-b signaling; HepG2 CAGA-GFP TGF-b/SMAD3 reporter, GFP fluorescence, 18 h; TGF-beta stimulated, 500 pg/mL final; Potency, µM (highest dose often 46.1 µM), for inactives: top-dose activity, negative = inhibition, actives largely listed as inhibitors; 1.2% of 410,000 active; further: on the % scale 0 is the no-effect control and ±100 the full control effect; nearly all actives have a fitted effect of over 65% in size
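HEPG2 CAGA-GFP cells (1000/well, DMEM with 1% FBS) were pre-incubated 2 h at 37 degrees C, given compound by pin tool, then stimulated with TGF-beta at 500 pg/mL final for 18 h before per-cell GFP fluorescence imaging.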
* hit, by the source's call; ? = inconclusive; · = not tested or not shown; [ ] = dose if it differs, or a comment. Only some compounds are listed: those with a hit (about 17% of all), similar ones and a draw of the others. The call rests on the fitted dose curve; in most records, active means well fitted curve in the direction sought with a large enough effect; inconclusive means small, poorly fitted or top-dose-only effect, or another doubt; inactive means no such curve, though single readings can be large; an effect the other way counts as inactive or inconclusive. Potency means the concentration at half of the fitted maximal effect.

SMILES	HepG2 tox	HT1080NT lethal	HT1080 IDH1KD tx	TDP1 cell CPT	TDP1 cell noCPT	TGFb SMAD3 inh
COc1ccc(-c2cc(=O)c3c(OC)c(OC)c(OC)c(OC)c3o2)cc1	-29.8%	1.2%	8.1%	23.1µM*	16.4µM*	-14.1%
Cc1cc(=O)oc2cc(OCC(=O)N3CCN(C(=O)C4COc5ccccc5O4)CC3)ccc12 (configuration not stated)	-8.2%	-5.2%	-7.0%	?	?	-8.8%
Clc1ccc(-c2ccc(/C=N/Nc3nncc(-c4ccccc4)n3)o2)cc1	4.7%	42.5%	10.8%	?	?	-6.3%
C/C(=N\NC(=O)c1ccco1)c1cc2ccccc2o1	12.7%	23.4%	21.5%	7.8%	?	2.8%
COCC(=O)Nc1cc(C(=O)N2CCCCC2c2nccs2)c2c(c1)nc(-c1ccncc1)n2C (configuration not stated)	·	·	·	-4.9%	-5.9%	·
CC[C@H](C)NC(=O)CCCc1nnc2n(CCC(C)C)c(=O)c3sccc3n12	-30.7%	·	·	-25.8%	?	-25.3%
O=C(C=Cc1ccccn1)c1ccccc1	10µM*	?	10.3µM*	3.26µM*	2.91µM*	6.31µM*
O=C(O)c1ccc(NC(C(=O)c2ccccc2)c2ccccc2)cc1 (configuration not stated)	-22.4%	-5.3%	-1.5%	-2.5%	-8.9%	6.9%
CCCCC[n+]1ccn(C2=C([O-])c3ccccc3C(=O)/C2=N\S(=O)(=O)c2ccc(Br)cc2)c1	3.98µM*	-7.4%	-2.1%	10.3µM*	?	1.58µM*
CC(C(=O)NC1CCCC1)N(C(=O)c1ccc(-c2ccccc2)[nH]1)c1ccccc1F (configuration not stated)	-38.9%	?	?	-17.7%	?	?
Cc1oc(-c2ccc(C(=O)NCc3ccc(F)cc3)cc2)nc1CS(=O)c1ccccc1 (configuration not stated)	-24.9%	·	·	?	20.6µM*	-9.2%
CN(C)c1ccc([C@@H]2[C@@H]([N+](=O)[O-])[C@H]3C=Cc4ccccc4N3[C@H]2C(=O)c2ccc(Cl)cc2)cc1	-15.4%	-7.6%	-7.6%	6.51µM*	7.31µM*	-0.2%
Cc1cccc(C)c1NC(=O)CN(C)S(=O)(=O)c1ccc2c(c1)n(C)c(=O)c(=O)n2C	-9.3%	·	·	-7.3%	-10.6%	?
CCC(C(=O)Nc1ccc(F)cc1F)n1nc(-c2ccccc2)c2c(c1=O)CCCC2 (configuration not stated)	-28.3%	·	·	?	?	?
O=S(=O)(c1ccccc1)N1CCC2(CCCN(Cc3ccccc3)C2)CC1	·	·	·	14.1%	?	·
Cc1c(C(=O)NC(C)C)c(-c2ccccc2)nn1-c1ccccc1	-2.4%	7.9%	0.9%	-4.7%	-19.7%	-0.6%
Cn1nc(C(C)(C)C)cc1C(=O)NCc1ccc2c(c1)OCO2	-5.5%	?	?	4.61µM*	1.84µM*	-17.4%
Cc1cc2nc(/C(C#N)=C/c3ccncc3)[nH]c2cc1C	-21.6%	?	23.1µM*	18.4µM*	16.4µM*	-26.8%
Cc1cc(N(CCO)CCO)ccc1C(c1ccc(N(CCO)CCO)cc1C)c1ccccc1Cl	-108.8%	-14.1%	-6.4%	-28.9%	-6.9%	?
COc1ccccc1CNCCS(=O)(=O)NCc1ccccc1	-11.1%	3.3%	4.1%	-21.9%	?	0.9%
Cc1cc(C)cc(NC(=O)c2cc(S(=O)(=O)NCCC3=CCCCC3)ccc2F)c1	-47.2%	·	·	?	?	?
COc1ccccc1-c1cc(NC(=O)COc2ccccc2Cl)n(-c2ccccc2)n1	0.6%	·	·	-23.9%	-20.5%	?
Cc1ccc(NC(=O)COC(=O)c2ccccc2F)cc1S(=O)(=O)N1CCCCC1	6.2%	10.0%	2.7%	3.5%	1.3%	0.1%
CC(C)n1c(NCc2cc(Cl)ccc2O)nc2ccccc21	-40.2%	-0.9%	0.1%	?	18.4µM*	?
COCCn1c(C)cc(C(=O)COC(=O)/C=C/c2ccc(OC)cc2OC)c1C	2.1%	9.3%	11.1%	-3.3%	?	-2.9%
SMILES	HepG2 tox	HT1080NT lethal	HT1080 IDH1KD tx	TDP1 cell CPT	TDP1 cell noCPT	TGFb SMAD3 inh
COc1ccc(NS(=O)(=O)c2ccc(NC(=S)NC(=O)/C=C/c3ccccc3)cc2)nn1	2.9%	4.3%	-0.2%	11.6µM*	16.4µM*	5.2%
O=C(NCc1ccc(F)cc1)c1cc2c(cc1Cl)N1CCCCCC1=NS2(=O)=O	-16.0%	-3.4%[9.24 µM]	-1.0%	-16.6%	0.5%	12.3%
COc1ccc(-c2noc(CC(=O)Nc3ccc(F)cc3F)n2)cc1	-3.3%	·	·	-13.9%	-11.5%	-1.3%
C/C(Cl)=C/CSc1nc2c(c(=O)[nH]c(=O)n2C)n1C(C)C	-1.4%	-12.4%	-1.8%	?	16.4µM*	-22.0%
CCCNC(=O)c1cnn(-c2ccc(C)c(C)c2)c1C1CCN(C(=O)OC(C)(C)C)CC1	4.2%	·	·	?	23.1µM*	-18.1%
COc1cccc(S(=O)(=O)N(C)C[C@H]2OCc3cnnn3CCCC(=O)N([C@@H](C)CO)C[C@H]2C)c1	2.3%	1.5%	7.8%	3.2%	-15.7%	10.6%
O=C1/C(=N\S(=O)(=O)c2cccs2)C([n+]2ccc(CCCc3ccccc3)cc2)=C([O-])c2ccccc21	-104.8%	-27.6%	?	-11.6%	-28.6%	15.8µM*
C[C@@H]1CN([C@H](C)CO)C(=O)Cc2cc(NC(=O)Cn3cnnn3)ccc2O[C@@H]1CN(C)Cc1ccc(Cl)c(Cl)c1	-53.0%	-2.3%	-16.0%	18.4µM*	?	?
Cc1nn(Cc2c(F)c(F)c(F)c(F)c2F)c(C)c1NC(=O)c1c([N+](=O)[O-])cnn1C	-1.8%	2.5%	6.4%	13µM*	11.6µM*	-11.4%
Cc1ccc(Nc2nc(N)nc(CN3CCN(Cc4ccc5c(c4)OCO5)CC3)n2)cc1	-48.6%	-13.8%	0.5%[9.24 µM]	18.4µM*	18.4µM*	?

Assay outcomes: PubChem BioAssay, National Center for Advancing Translational Sciences (NCATS)
